Laboratory results as given in PubChem BioAssay (NCATS).
Records with an inconclusive call do not appear. Active and inactive are the calls of the source. Unless noted, calls follow the shape of the dose curve; as a rule, active = well fitted curve in either direction with a large enough effect (not every such curve was filed as active); inconclusive = small, poorly fitted or top-dose-only effect, or another doubt; inactive = flat fitted curve, though single readings scatter.

How the values were obtained:
[1] = target: Lysosomal acid glucosylceramidase (Homo sapiens) (UniProt P04062); assay: Glucocerebrosidase-p2 (AID 348; in the data active = potency below about 10 µM; also: potency is read from the fitted curve at half-maximal effect); conditions: purified GBA, blue fluorogenic substrate, 40 min
Method in brief: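 Compounds titrated from 0.6 nM upwards against 0.2 nM enzyme in pH 5.9 citric acid/KH2PO4, taurocholate, tween-20; blue fluorogenic substrate 80 uM, 40 min room temperature, stopped and read Ex 365/Em 440 for AC50.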

[2] = AP1 Signaling Pathway (AID 357); conditions: ME-180 AP-1-bla reporter, EGF-induced, beta-lactamase ratio, 5 h; at 7.69 µM (top of the series) unless noted;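 also: ME-180 reporter cells stimulated with EGF at its EC50 level; % is scaled to controls: 0 for no effect and ±100 for the full control effect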
Method in brief: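 First, ME-180 AP-1-bla cells were cultured overnight at 37 °C in low-serum Opti-MEM. Next, titrated compounds with EC50 EGF were incubated 5 hours. Finally, CCF4 was added for 2.5 hours and the 460/530 nm ratio recorded.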

[3] = Stat Signaling Pathway (AID 446); conditions: ME-180 SIE beta-lactamase reporter, IL-6 stimulated, 5 h; at 7.69 µM (top of the series) unless noted;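 also: ME-180 cervical cancer cells given 40 pM IL-6 alongside compound; SIE-controlled beta-lactamase reporter measured as 460/530 nm FRET emission ratio; % is scaled to controls: 0 for no effect and ±100 for the full control effect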
Method in brief: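 Screening format detects activators and inhibitors alike: ME-180 SIE-bla cells stimulated at 40 pM IL-6 for 5 hrs with compound, then dual-emission beta-lactamase read at 405 nm excitation.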

[4] = target: Glucocorticoid receptor (Homo sapiens) (UniProt P04150); assay: GR-EFC Redistribution (AID 451; calls by dose curve; also: potency is read from the fitted curve at half-maximal effect); conditions: CHO-K1 GR-EFC translocation, beta-gal luminescence, 2 h
Method in brief: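 Translocation of GR-ED fusion to nuclear EA restores b-gal, read by luminescence after 1 h room-temperature detection. Engineered CHO-K1 biosensor cells, 1,000/well, exposed 2 h at 37 C to titrations up to 46 uM final.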

[5] = target: Mitogen-activated protein kinase 10 (Mus musculus) (UniProt Q61831); assay: JNK3 AlphaScreen Assay (AID 530); conditions: JNK3 lysate, c-Jun phosphorylation; series mostly up to 57.1 µM;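 also: kinase came from lysate of stimulated human HepG2 cells; signal reports phosphorylation of biotinylated GST-cJun 1-79 at Ser73 with 10 µM ATP; % is scaled to controls: 0 for no effect and ±100 for the full control effect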
Method in brief: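 Compound titrations were preincubated 15 minutes at room temperature with substrate, antibody and pre-activated JNK3-containing HepG2 lysate. Reactions were started with 10 uM ATP and stopped with EDTA-containing bead buffer for AlphaScreen detection.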

[6] = target: 3',5'-cyclic-AMP phosphodiesterase 4B (Homo sapiens) (UniProt Q07343); assay: qHTS Assay for Inhibitors of PDE-IV (AID 607; active = well fitted activation curve with a large enough effect in the main read-out, with a control signal flat, not every such curve was filed as active; also: % of control where 0% means no effect); conditions: HEK293 ACTOne CNG channel cells, membrane potential fluorescence; series mostly up to 22.9 µM
Method in brief: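 The readout is membrane depolarisation from a cAMP-sensing CNG channel, detected with a potential dye at ex 535/em 590. Cells were HEK293-derived (endogenous PDE-IV) at 1000 cells/well, titrated up to 22.9 uM final.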

[7] = qHTS Assay for Lipid Storage Modulators (AID 1519; calls by dose curve); conditions: Drosophila S3 cells, BODIPY lipid droplet/cell ratio, laser cytometry, cells loaded with oleic acid; for activity change, negative = inhibition: at 57.5 µM (top of the series)
Method in brief: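 Cells seeded at 5,000 per well were treated with compounds over a concentration series and loaded with oleic acid (400 uM, as added). Lipid droplet fluorescence (488 nm excitation, 500-530 nm channel) was read by laser-scanning cytometry and normalized to 20 uM Triacsin C.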

[8] = Primary qHTS for small molecule stabilizers of the endoplasmic reticulum resident proteome: Secreted ER Calcium Modulated Protein (SERCaMP) assay (AID 1508630; active = well fitted curve in the direction sought with a large enough effect; an effect the other way counts as inactive or inconclusive; also: % is scaled to controls: 0 for no effect and ±100 for the full control effect); conditions: SH-SY5Y GLuc-SERCaMP (Gaussia luciferase released on ER calcium loss) secretion, thapsigargin, luminescence; series mostly up to 38.4 µM
Method in brief: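 GLuc-SERCaMP-expressing SH-SY5Y cells, pretreated 16 h with compound, are challenged with thapsigargin to empty ER calcium stores; after 4 h, coelenterazine is added directly to the medium and luminescence is imaged.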

[9] = target: Cytochrome P450 1A2 (Homo sapiens) (UniProt P05177); assay: p450-cyp1a2 (AID 410; calls by dose curve; also: potency is read from the fitted curve at half-maximal effect;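 as to activity change, negative = inhibition: -100% = full effect of reference inhibitor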); conditions: recombinant CYP1A2, luciferin-ME demethylation, luminescence; series mostly up to 57 µM
Method in brief: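 Luminescent readout of luciferin formed from Luciferin-ME by human CYP1A2; data normalized against complete inhibition by 57 uM furafylline. Enzyme 20nM, substrate 100uM at Km, 100mM KPO4 buffer, 60 min reaction at room temperature.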

[10] = NFAT Signaling Pathway (AID 444); conditions: Jurkat NFAT-bla M1, carbachol, beta-lactamase ratio, 5 h; at 7.69 µM (top of the series) unless noted
Method in brief: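 Read-out: CCF4 FRET ratio (460 nm/530 nm) after 1 h RT dye loading, used for %activity and AC50 from titration series. Cells: Jurkat NFAT-β-lactamase/M1 line, treated with compound plus 1 uM carbachol for 5 h, 37 °C.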

[11] = target: Glucocorticoid receptor (Homo sapiens) (UniProt P04150); assay: GR-GFP Redistribution (AID 450;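 active = compounds whose dose series gives a full or clear partial fitted curve of increased nuclear translocation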; also: potency is read from the fitted curve at half-maximal effect); conditions: U2OS GR-GFP nuclear translocation, laser cytometry, 2 h
[12] = target: Cytochrome P450 3A4 (Homo sapiens) (UniProt P08684); assay: qHTS Assay for Activators of Cytochrome P450 3A4 (AID 885; active = well fitted curve in the direction sought with a large enough effect; an effect the other way counts as inactive or inconclusive; also: nearly all actives have a fitted effect of over 65% in size; also: potency is read from the fitted curve at half-maximal effect); conditions: recombinant CYP3A4, Luciferin-PPXE luminescence, 60 min; series mostly up to 57.1 µM
Method in brief: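 Steps: enzyme/substrate mix dispensed; compound added, 10 min RT; NADPH regeneration solution added, 60 min RT; luciferin detection buffer stops reaction; 20 min later luminescence measured.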

[13] = Confirmation and Secondary Assay for Modulators of Hemoglobin Beta Chain Splicing at IVS2 654 locus (AID 910; active = well fitted curve in the direction sought with a large enough effect; an effect the other way counts as inactive or inconclusive;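 also: HeLa cells stably carrying EGFP split by mutant beta-globin IVS2-654 intron; per-well total GFP intensity by laser scanning cytometry after 2-day treatment; % of control where 0% means no effect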); conditions: HeLa EGFP-654 splicing reporter, GFP fluorescence, 48 h; series mostly up to 38.3 µM
Method in brief: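 Readout: per-well total peak green fluorescence (488 nm ex, 500–520 nm em) from objects 5–250 µm, reflecting correct splicing of an EGFP-654 reporter. Compounds were applied for 2 days at 37 °C to overnight-plated HeLa EGFP-654 cells; controls were DMSO and 500 nM IVS2-654 PNA.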

[14] = Confirmation and Secondary Assay for Modulators of Hemoglobin Beta Chain Splicing at IVS2 705 locus (AID 930; active = well fitted curve in the direction sought with a large enough effect; an effect the other way counts as inactive or inconclusive;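 also: HeLa cells stably expressing the EGFP-705 splicing reporter; GFP fluorescence per well restored by corrected splicing of the IVS2-705 intron in EGFP; % of control where 0% means no effect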); conditions: HeLa EGFP-705 splicing reporter, GFP fluorescence, 48 h; series mostly up to 38.3 µM
Method in brief: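 Assay measures total GFP intensity per well in HeLa EGFP-705 cells after 2 days with compound; mis-splicing normally truncates EGFP, so fluorescence indicates corrected splicing.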

[15] = target: Cytochrome P450 3A4 (Homo sapiens) (UniProt P08684); assay: qHTS Assay for Inhibitors and Substrates of Cytochrome P450 3A4 (AID 884; active = well fitted curve in the direction sought with a large enough effect; an effect the other way counts as inactive or inconclusive; also: nearly all actives have a fitted effect of over 50% in size; also: potency is read from the fitted curve at half-maximal effect); conditions: recombinant CYP3A4, Luciferin-PPXE luminescence; series mostly up to 57.1 µM
Method in brief: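 20 nM human CYP3A4 with 25 uM Luciferin-PPXE (at KM) in 200 mM KPO4, preincubated 10 min with compound; NADPH regeneration started a 60 min RT reaction. Luciferin detected by luminescence, normalized to 57 uM ketoconazole as full inhibition.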

[16] = qHTS Assay for Identification of Small Molecule Agonists for Hypoxia Response Element Signaling Pathway (AID 914; active = well fitted activation curve with a large enough effect in the signal ratio, with a control signal flat, not every such curve was filed as active; the % refers to the signal ratio; also: % of control where 0% means no effect); conditions: ME-180 (cervical carcinoma) HRE-bla reporter, beta-lactamase ratio, CoCl2, 17 h; activation: stronger effect = higher value
Method in brief: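 Compounds in a titration series were added to ME-180 reporter cells alongside an EC50 level of CoCl2. After 17 hours, beta-lactamase activity was read as the 460nm/530nm emission ratio of CCF4, giving AC50 values.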

[17] = target: Cytochrome P450 2C19 (Homo sapiens) (UniProt P33261); assay: qHTS Assay for Inhibitors and Substrates of Cytochrome P450 2C19 (AID 899; active = well fitted curve in the direction sought with a large enough effect; an effect the other way counts as inactive or inconclusive; also: nearly all actives have a fitted effect of over 60% in size; also: potency is read from the fitted curve at half-maximal effect); conditions: recombinant CYP2C19, luciferin-H EGE luminescence; series mostly up to 57.1 µM
Method in brief: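 Reactions contain 5nM enzyme, 10uM Luciferin-H EGE (KM) and 50mM KPO4; compound preincubates 10 min at 37C, NADPH regeneration starts turnover for 60 min. Luminescence after detection reagent gives activity.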

[18] = target: Cytochrome P450 2D6 (Homo sapiens) (UniProt P10635); assay: qHTS Assay for Inhibitors and Substrates of Cytochrome P450 2D6 (AID 891; active = well fitted curve in the direction sought with a large enough effect; an effect the other way counts as inactive or inconclusive; also: potency is read from the fitted curve at half-maximal effect; nearly all actives have a fitted effect of over 60% in size); conditions: recombinant CYP2D6, luciferin-ME EGE luminescence; series mostly up to 57.1 µM
Method in brief: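 Human CYP2D6 (5 nM) with 30 uM Luciferin-ME EGE (at Km) in 100 mM KPO4, compound preincubated 10 min, then NADPH regeneration system for 60 min at room temperature. Luciferin read by luminescence; normalized to 1.43 uM quinidine.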

[19] = measured here: cell count channel max response
[20] = measured here: lipid channel max response

Cytochrome P450 3A4 (Homo sapiens), sequence (P08684 whole entry, looked up): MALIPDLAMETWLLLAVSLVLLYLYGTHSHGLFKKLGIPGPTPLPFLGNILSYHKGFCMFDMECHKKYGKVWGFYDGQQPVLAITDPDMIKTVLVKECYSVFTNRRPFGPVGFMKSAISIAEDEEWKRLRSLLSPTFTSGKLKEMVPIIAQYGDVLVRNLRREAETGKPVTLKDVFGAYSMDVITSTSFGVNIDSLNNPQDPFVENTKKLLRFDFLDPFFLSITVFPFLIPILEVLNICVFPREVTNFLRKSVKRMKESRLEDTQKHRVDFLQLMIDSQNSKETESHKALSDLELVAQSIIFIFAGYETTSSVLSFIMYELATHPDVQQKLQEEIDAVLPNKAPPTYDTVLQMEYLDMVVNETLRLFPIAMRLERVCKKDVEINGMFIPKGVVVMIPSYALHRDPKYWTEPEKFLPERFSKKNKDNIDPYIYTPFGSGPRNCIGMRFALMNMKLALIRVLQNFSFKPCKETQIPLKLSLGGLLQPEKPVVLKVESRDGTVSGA
Glucocorticoid receptor (Homo sapiens), sequence (P04150 whole entry, looked up, the tested form may be a part): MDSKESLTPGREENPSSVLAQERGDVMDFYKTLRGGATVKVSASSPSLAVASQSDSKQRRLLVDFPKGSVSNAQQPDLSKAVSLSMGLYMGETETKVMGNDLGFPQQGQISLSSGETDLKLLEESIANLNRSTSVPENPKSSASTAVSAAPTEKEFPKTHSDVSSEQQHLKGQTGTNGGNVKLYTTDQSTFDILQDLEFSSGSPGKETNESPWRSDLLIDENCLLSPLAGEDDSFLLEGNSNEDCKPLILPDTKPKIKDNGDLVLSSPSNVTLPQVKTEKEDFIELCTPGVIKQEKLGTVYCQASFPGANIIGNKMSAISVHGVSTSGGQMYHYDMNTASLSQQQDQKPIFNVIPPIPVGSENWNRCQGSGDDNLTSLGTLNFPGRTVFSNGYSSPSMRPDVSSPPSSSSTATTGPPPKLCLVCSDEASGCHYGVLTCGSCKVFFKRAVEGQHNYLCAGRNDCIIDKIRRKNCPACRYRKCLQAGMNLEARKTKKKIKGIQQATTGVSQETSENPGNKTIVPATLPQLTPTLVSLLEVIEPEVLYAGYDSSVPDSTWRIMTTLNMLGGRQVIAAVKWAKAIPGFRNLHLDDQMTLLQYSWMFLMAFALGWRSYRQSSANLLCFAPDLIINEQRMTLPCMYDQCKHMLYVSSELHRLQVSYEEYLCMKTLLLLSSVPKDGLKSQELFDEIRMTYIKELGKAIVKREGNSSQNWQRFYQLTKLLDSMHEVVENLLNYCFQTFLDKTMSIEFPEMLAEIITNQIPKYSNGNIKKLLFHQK
Lysosomal acid glucosylceramidase (Homo sapiens), sequence (P04062 whole entry, looked up): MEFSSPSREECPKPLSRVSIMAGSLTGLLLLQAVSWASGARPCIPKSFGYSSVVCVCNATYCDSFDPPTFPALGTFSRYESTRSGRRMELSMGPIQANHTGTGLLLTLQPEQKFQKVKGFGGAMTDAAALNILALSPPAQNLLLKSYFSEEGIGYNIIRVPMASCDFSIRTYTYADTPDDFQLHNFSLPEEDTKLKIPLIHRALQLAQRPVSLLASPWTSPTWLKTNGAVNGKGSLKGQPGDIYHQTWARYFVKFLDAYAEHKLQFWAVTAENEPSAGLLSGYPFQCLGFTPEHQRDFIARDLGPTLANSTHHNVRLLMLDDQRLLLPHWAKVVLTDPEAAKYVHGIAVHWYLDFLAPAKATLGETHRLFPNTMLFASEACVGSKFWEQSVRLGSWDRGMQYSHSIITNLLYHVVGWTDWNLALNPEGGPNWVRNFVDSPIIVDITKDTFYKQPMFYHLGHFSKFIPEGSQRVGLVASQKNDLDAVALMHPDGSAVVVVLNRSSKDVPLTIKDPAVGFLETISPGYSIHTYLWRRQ
3',5'-cyclic-AMP phosphodiesterase 4B (Homo sapiens), sequence (Q07343 whole entry, looked up): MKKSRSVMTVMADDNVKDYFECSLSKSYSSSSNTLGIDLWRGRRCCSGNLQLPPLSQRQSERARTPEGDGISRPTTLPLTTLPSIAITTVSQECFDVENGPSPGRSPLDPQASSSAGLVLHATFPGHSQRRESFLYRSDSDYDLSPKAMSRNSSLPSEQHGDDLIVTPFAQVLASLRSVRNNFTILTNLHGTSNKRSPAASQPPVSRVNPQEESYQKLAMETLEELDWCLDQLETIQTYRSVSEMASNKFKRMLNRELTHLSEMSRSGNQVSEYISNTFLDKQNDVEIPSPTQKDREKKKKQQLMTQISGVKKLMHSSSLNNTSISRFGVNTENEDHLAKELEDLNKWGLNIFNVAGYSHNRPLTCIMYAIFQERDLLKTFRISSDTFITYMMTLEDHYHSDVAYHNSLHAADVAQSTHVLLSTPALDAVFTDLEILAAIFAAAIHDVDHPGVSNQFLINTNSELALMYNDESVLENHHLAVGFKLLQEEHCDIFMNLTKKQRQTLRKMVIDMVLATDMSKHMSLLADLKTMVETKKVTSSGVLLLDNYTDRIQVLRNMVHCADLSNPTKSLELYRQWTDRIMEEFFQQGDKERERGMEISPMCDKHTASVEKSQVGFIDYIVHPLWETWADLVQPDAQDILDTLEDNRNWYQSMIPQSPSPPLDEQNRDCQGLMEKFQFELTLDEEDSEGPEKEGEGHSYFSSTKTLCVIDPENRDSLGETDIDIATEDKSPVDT
Cytochrome P450 1A2 (Homo sapiens), sequence (P05177 whole entry, looked up): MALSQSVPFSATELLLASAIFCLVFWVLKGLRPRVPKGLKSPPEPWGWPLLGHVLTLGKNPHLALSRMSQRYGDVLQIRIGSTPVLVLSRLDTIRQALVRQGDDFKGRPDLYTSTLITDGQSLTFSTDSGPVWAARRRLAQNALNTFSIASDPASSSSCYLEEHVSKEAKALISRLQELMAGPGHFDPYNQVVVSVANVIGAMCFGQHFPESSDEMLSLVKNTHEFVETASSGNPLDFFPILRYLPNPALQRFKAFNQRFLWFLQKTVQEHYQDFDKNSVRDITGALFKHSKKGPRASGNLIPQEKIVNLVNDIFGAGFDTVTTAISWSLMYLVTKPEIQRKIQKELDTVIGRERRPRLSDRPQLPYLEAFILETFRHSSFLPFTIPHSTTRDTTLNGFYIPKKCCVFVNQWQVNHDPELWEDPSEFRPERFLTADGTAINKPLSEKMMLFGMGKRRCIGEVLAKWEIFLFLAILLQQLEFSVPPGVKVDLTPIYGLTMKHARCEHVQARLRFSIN
Cytochrome P450 2C19 (Homo sapiens), sequence (P33261 whole entry, looked up): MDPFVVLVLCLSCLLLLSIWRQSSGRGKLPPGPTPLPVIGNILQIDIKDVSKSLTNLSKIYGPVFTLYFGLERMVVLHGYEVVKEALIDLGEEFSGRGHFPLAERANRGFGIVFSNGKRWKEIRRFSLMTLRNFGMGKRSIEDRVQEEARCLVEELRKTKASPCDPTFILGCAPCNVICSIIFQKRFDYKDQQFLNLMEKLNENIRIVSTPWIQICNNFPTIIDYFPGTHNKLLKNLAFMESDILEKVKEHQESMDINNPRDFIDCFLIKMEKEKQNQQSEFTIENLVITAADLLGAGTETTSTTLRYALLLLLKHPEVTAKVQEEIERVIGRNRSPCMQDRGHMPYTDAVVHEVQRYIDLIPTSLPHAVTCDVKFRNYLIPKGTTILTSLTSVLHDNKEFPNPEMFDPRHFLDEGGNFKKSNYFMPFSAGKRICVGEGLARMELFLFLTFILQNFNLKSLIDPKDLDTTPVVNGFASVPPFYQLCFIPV
Cytochrome P450 2D6 (Homo sapiens), sequence (P10635 whole entry, looked up): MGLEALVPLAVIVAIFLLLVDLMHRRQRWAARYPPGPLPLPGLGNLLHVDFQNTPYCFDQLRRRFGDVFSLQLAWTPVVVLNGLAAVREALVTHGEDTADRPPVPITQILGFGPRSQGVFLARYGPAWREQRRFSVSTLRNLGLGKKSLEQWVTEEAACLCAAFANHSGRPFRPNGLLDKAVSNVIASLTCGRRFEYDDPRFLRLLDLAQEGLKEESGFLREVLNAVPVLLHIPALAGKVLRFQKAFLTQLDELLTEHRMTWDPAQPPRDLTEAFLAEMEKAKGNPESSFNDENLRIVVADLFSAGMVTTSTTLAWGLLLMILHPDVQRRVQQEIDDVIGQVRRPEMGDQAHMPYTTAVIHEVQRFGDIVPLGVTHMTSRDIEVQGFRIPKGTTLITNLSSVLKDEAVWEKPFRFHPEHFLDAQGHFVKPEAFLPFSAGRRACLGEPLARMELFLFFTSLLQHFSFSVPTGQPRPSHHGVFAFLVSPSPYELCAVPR

| Compound | Potency [1] | activity change, negative = inhibition [2] | activity, negative = inhibition [3] | Potency [4] | Potency [5] | Potency [6] | activity change, negative = inhibition [7] | max response [7, 19] | max response [7, 20] | outcome [8] | Potency [9] | activity change, negative = inhibition [10] | Potency [11] | Potency [12] | Potency [13] | outcome [14] | Potency [15] | activation [16] | Potency [17] | Potency [18] |
| --- | --- | --- | --- | --- | --- | --- | --- | --- | --- | --- | --- | --- | --- | --- | --- | --- | --- | --- | --- | --- |
| N#Cc1ccc(CN2CCC3(CCNCC3)CC2)cc1 | > 11.4 µM (inactive) | 1.45% (inactive) | 2.48% (inactive) | > 46 µM (inactive) | inactive | inactive | 1.87% (inactive) | 9.11% | 14.9% | inactive |  |  |  |  |  |  |  |  |  |  |
| CN(C)C(=O)c1ccc(-c2nc(NCc3cccs3)c3ccccc3n2)cc1 | > 11.4 µM (inactive) |  | -25% (inactive) | > 46 µM (inactive) | inactive |  | 12.5% (inactive) | 0.768% | 15.6% | inactive | 12.6 µM (active) | 28.9% (inactive) | > 46 µM (inactive) | inactive | inactive | inactive |  |  |  |  |
| c1ccc(C(c2ccccc2)N2CC[C@@]3(CCCNC3)C2)cc1 | > 11.4 µM (inactive) | 0.329% (inactive) | 8.51% (inactive) | > 46 µM (inactive) | inactive | inactive | -9.5% (inactive) | 4.5% | -6.03% | inactive |  |  |  | inactive |  |  | 7.94 µM (active) |  |  |  |
| O=C(c1cc(C(F)(F)F)cc(C(F)(F)F)c1)N1CCC2(CCN(Cc3ccccc3)CC2)CC1 | > 11.4 µM (inactive) | 9.59% (inactive) | -1.85% (inactive) | > 46 µM (inactive) | inactive | inactive | 2.31% (inactive) | 18.5% | 24.9% | inactive |  |  |  |  |  |  |  | 4.02% (inactive) |  |  |
| O=C(c1cnccn1)N1CCC2(CCCN(Cc3ccccc3)C2)CC1 | > 11.4 µM (inactive) | -6.44% (inactive) | -11.8% (inactive) | > 46 µM (inactive) | inactive | inactive | 1.18% (inactive) | 14.6% | 17.1% | inactive |  |  |  |  |  |  |  | 16.9% (inactive) |  |  |
| Cn1cccc1C(=O)N1CCC2(CC1)CCN(c1ccncc1)CC2 | > 11.4 µM (inactive) | -0.611% (inactive) | 6.85% (inactive) | > 46 µM (inactive) | inactive | inactive | 1.02% (inactive) | -0.0216% | 2.95% | inactive |  |  |  |  |  |  |  |  |  |  |
| O=C(c1ccncc1)N1CCC2(CCCN(Cc3nccs3)C2)CC1 | > 11.4 µM (inactive) | -14.3% (inactive) | 7.31% (inactive) | > 46 µM (inactive) | inactive | inactive | 6% (inactive) | 2.79% | 11.6% | inactive |  |  |  |  |  |  |  |  |  |  |
| O=C(c1cccc(F)c1)N1CCC2(CCCN(c3ccncc3)C2)CC1 | > 11.4 µM (inactive) | 8.58% (inactive) |  | > 46 µM (inactive) | inactive | inactive | 3.69% (inactive) | 9.25% | 16.5% | inactive |  |  |  |  |  |  |  |  |  |  |
| CN1CCC2(CC1)CCN(C(=O)c1cccc(F)c1)CC2 | > 11.4 µM (inactive) | 2.25% (inactive) |  | > 46 µM (inactive) | inactive | inactive | -1.77% (inactive) | 3% | 2.59% | inactive |  |  |  |  |  |  |  |  |  |  |
| O=C(c1ccncc1)N1CCC2(CC1)CN(c1ccccn1)C2 | > 11.4 µM (inactive) | 24.8% (inactive) |  | > 46 µM (inactive) | inactive | inactive | 3.6% (inactive) | 0.68% | 6.79% | inactive |  |  |  |  |  |  |  |  |  |  |
| COC(=O)N1CCC2(CCCN(c3ccncc3)C2)CC1 | > 11.4 µM (inactive) | -3.28% (inactive) | 5.05% (inactive) | > 46 µM (inactive) | inactive | inactive | 5.16% (inactive) | 21.3% | 29.2% | inactive |  |  |  |  |  |  |  |  | inactive |  |
| O=C(c1cnccn1)N1CCC2(CC1)CCN(c1ccncc1)CC2 | > 11.4 µM (inactive) | 15.7% (inactive) | 2.83% (inactive) | > 46 µM (inactive) | inactive | inactive | 2.66% (inactive) | 3.08% | 8.09% | inactive |  |  |  |  |  |  |  |  |  |  |
| COC(=O)N1CCC2(CCCN(c3ccccn3)C2)CC1 | > 11.4 µM (inactive) | -5.95% (inactive) | -6.11% (inactive) | > 46 µM (inactive) | inactive | inactive | 1.3% (inactive) | 13.5% | 15.8% | inactive |  |  |  |  |  |  |  |  | 3.16 µM (active) |  |
| CCNc1ncc2ncc(=O)n(C[C@H]3CCCO3)c2n1 | > 11.4 µM (inactive) |  |  | > 46 µM (inactive) | inactive |  | 1.57% (inactive) | 16.3% | 17.2% | inactive | 10 µM (active) | -20% (inactive) | > 9.22 µM (inactive) |  |  |  |  |  |  |  |
| CS(=O)(=O)N1CCC2(CC1)CN(C(c1ccccc1)c1ccccc1)C2 | > 11.4 µM (inactive) |  | -5.62% (inactive) | > 46 µM (inactive) | inactive | inactive | -2.92% (inactive) | -5.26% | -3.93% | inactive | inactive | -0.932% (inactive) |  | 15.8 µM (active) |  |  | inactive |  |  | 2.51 µM (active) |
